This note sets out measurements from PubChem BioAssay.

Active and inactive are the calls of the source.

The nature of the experiment: E. coli DRC41 culture turbidity changes, primary screen, E. coli filamentation inducer project, strain DRC41, OD650, 48 h (AID 1152).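 Note: E. coli MC1000 strain DRC41 lacking acrAB efflux pump and sulA.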 To be noted: E. coli DRC41 (acrAB sulA), higher = more signal, called active from +8 up or from −8 down.
Turning to `CCCC[C@@H](O)C1=C(COC)Cn2c(=O)n(-c3ccccc3)c(=O)n2[C@H]1CO`, the z-score was 4.01 (inactive). Under `CCN(CC)c1ccc(N2CC=CC34O[C@@H]5C=CCOC(=O)[C@@H]5[C@H]3C(=O)N(CCCO)[C@@H]4C2=O)cc1` (stereo not given in full) stands 1.33 (inactive); under `COCCOC(=O)N1C(=O)[C@@]2(c3cc(C#CCC(C(=O)OC)C(=O)OC)ccc31)[C@H](c1ccc(OCCO)cc1)N1[C@H](c3ccccc3)[C@H](c3ccccc3)OC(=O)[C@H]1[C@@H]2C(=O)N1CCCCCCC1`, 0.759 (inactive); under `CCOC(=O)C1=CC[C@@H](c2ccc(F)cc2)N(S(=O)(=O)c2ccc(C)cc2)[C@H]1c1ccc([N+](=O)[O-])cc1`, 0.251 (inactive). Then `COC(=O)c1c(CC[C@@H](CO)NC(=O)N[C@@H](Cc2ccccc2)Cn2cc(-c3cncn3C)nn2)oc(C(C)=O)c1C(=O)OC`, with 0.922 (inactive); and `O=C(NCCO)C1=C[C@H](Oc2ccccc2I)[C@@H](O)[C@H](NCc2ccc(F)cc2)C1`, with -1.76 (inactive); and `CCCCN1CC=CC23O[C@@H]4/C=C\CCC(C)OC(=O)C4[C@H]2C(=O)N(C(C)CO)[C@@H]3C1=O` (stereo not given in full), with 0.0581 (inactive). Then `CC(C)C[C@@H]1NC(=O)C([C@@H](C)OCc2ccccc2)NC(=O)[C@@]23C(=O)N[C@@H](Cc4ccccc4)C2[C@H](C)[C@@]2(C)O[C@H]2C3/C=C/CC/C=C/CNC1=O` (stereo not given in full), with 0.757 (inactive); and `COCCOC(=O)N1C(=O)[C@@]2(c3cc(C#CCCO)ccc31)[C@H](C(=O)N1CCc3cc(OC)c(OC)cc3C1)[C@H]1C(=O)O[C@H](c3ccccc3)[C@H](c3ccccc3)N1[C@@H]2c1ccccc1OCCO`, with 0.718 (inactive).

Turning to `COc1ccc([Si](C)(C)[C@H]2[C@H](CC(=O)N3Cc4ccccc4C[C@H]3CO)O[C@@]3(C(=O)N(Cc4cccc(N5C(=O)c6cccc7cccc5c67)c4)c4ccccc43)[C@@H]2C)cc1`, the z-score is -0.437 (inactive). Regarding `CN1C(=O)C2C(C1=O)C1C=C(c3ccc(CO)cc3)C2C(c2cccs2)N1C` (stereo not given), the z-score is 0.894 (inactive). Then `CC(C)CNC(=O)[C@@]1(C)c2ccccc2C(=O)N(Cc2cc(F)cc(C(F)(F)F)c2)[C@H]1c1ccc(CO)cc1`, with -0.144 (inactive); and `COc1ccc([Si](C)(C)[C@H]2[C@H](CCO)O[C@@]3(C(=O)N(Cc4ccc(N5CCOC5=O)cc4)c4ccccc43)[C@@H]2C)cc1`, with 0.257 (inactive). Turning to `CCCC=C(CCC)[C@@H](NC(=O)c1ccco1)c1ccc(C(=O)OC)cc1`, the z-score is -1.68 (inactive).

Regarding `CO[C@H]1O[C@H](CO)[C@@H](OC(=O)Nc2ccc(C(F)(F)F)cc2)[C@H](OC(=O)Nc2ccccc2-c2ccccc2)[C@@H]1OC(=O)Nc1ccccc1-c1ccccc1`, the z-score was 0.0065 (inactive). Under `CC[C@H](C)C(=O)O[C@H]1CC[C@]2(C)C3=C(CCC2C1(C)C)[C@]1(C)CC[C@H]([C@H](C)CCCC(C)C)[C@@]1(C)CC3` (stereo not given in full) stands 2.16 (inactive); under `COCCn1c(C(=O)N2CCCC2)cc2c1C[C@H]1CN(C(=O)c3ccccc3)[C@@](Cc3ccccc3)(C(=O)OC)[C@@H]21`, -0.91 (inactive); under `C[C@]1(C(=O)NCC(F)(F)F)c2ccccc2C(=O)N(Cc2ccc(OC(F)(F)F)cc2)[C@H]1c1ccc(CO)cc1`, -0.831 (inactive).

Take `CN(C)CCCNC(=O)[C@@H]1c2ccccc2C(=O)N(C2Cc3ccccc3C2)[C@H]1c1ccc(CO)cc1`: the z-score was 0.776 (inactive). Then `Cc1c(NC(=O)/C(C#N)=C/c2ccc(Cl)cc2)c(=O)n(-c2ccccc2)n1C`, with 0.764 (inactive); and `C=CCC(OC(C)=O)[C@@H]1[C@@H](N(Cc2ccc(-c3ccccc3)cc2)C(=O)c2cccc3ccccc23)c2cc(OCCCO)ccc2N1C(=O)c1ccc2ccccc2c1` (stereo not given in full), with -0.887 (inactive). Under `COCCOC(=O)N1C(=O)[C@@]2(c3ccccc31)[C@H](c1ccc(OCCO)cc1)N1[C@H](c3ccccc3)[C@H](c3ccccc3)OC(=O)[C@H]1[C@@H]2C(=O)N1CCN(c2ncccn2)CC1` stands 0.118 (inactive). Under `C=C(/C(=C/C[C@@H](OC(C)=O)c1ccccc1OCCO)c1cc(C(=O)OC)ccc1OC)C(C)C` stands 0.516 (inactive); under `CCCC[C@H]1OB(O)C[C@H]2C1=C(COC)C[C@H]1C(=O)C=CC(=O)[C@H]12`, 0.685 (inactive). For `COc1ccc(NC(=O)O[C@H]2[C@H](OC(=O)Nc3ccc4c(c3)OCO4)[C@H](OC(=O)Nc3ccc4c(c3)OCO4)[C@@H](OC)O[C@@H]2CO)cc1`, the z-score is -0.723 (inactive). Under `C=CCN1C(=O)[C@]2(O[C@H](CCO)[C@@H]([Si](C)(C)c3ccc(OC)cc3)[C@@H]2C)c2ccccc21` stands -1.95 (inactive); under `COC(=O)[C@]1(CO)N=C(c2ccc(OCCCO)cc2)O[C@@H]1c1ccccc1CN=[N+]=[N-]`, 0.699 (inactive); under `COc1cccc(OC)c1C(=O)O[C@H]1[C@@H]2OC(=O)[C@H](Cc3cccc(Br)c3)C/C=C/C[C@@H](Cc3cccc(Br)c3)C(=O)O[C@H]2[C@@H](OC)O[C@@H]1CO`, -0.899 (inactive). Under `COCCOC(=O)N1C(=O)[C@@]2(c3cc(C#CC4(O)CCCCCC4)ccc31)[C@H](C(=O)NC[C@H](O)c1ccccc1)[C@H]1C(=O)O[C@H](c3ccccc3)[C@H](c3ccccc3)N1[C@@H]2c1ccc(O)cc1` stands 0.664 (inactive). Then `O=C1C2C=CC(C(O)c3ccc([N+](=O)[O-])cc3)N(Nc3ccccc3)C2C(=O)N1c1ccccc1` (stereo not given), with -1.21 (inactive); and `C=C(CCCC)C(=O)CC[C@H](OC(C)=O)c1ccccc1OCCO`, with 0.0371 (inactive). On to `C=C(COC)/C(=C/C[C@H](OC(=O)c1ccncc1)c1ccc(OCCO)cc1)c1cc(C(=O)OC)ccc1OC`, for which the z-score was 1.79 (inactive).

With `COC(=O)[C@@]1(Cc2ccc(OC)cc2)[C@@H]2[C@@H](CC(=O)[C@H]2CC(=O)C(=O)N2CCCC2)CN1C(=O)c1ccccc1`, the z-score was -1.17 (inactive). For the compound `CCOC(=O)C[C@H]1[C@H](OC(=O)c2ccc(-c3ccccc3)cc2)[C@@H](NC(=O)CC(C)C)c2cc(OCCCO)ccc2N1C(=O)Cc1ccc(OC)cc1`, the z-score was -0.931 (inactive). Regarding `C=CCN1C(=O)[C@]2(O[C@H](CCn3cc([C@H](O)c4ccccc4)nn3)[C@@H]([Si](C)(C)c3ccc(OC)cc3)[C@@H]2C)c2cc(N3C(=O)c4cccc5cccc3c45)ccc21`, the z-score is 0.443 (inactive).
